# About 79,000 compounds went through this panel and 15% of them were active in at least one assay; those are over-represented in the sample as a whole. Active and inactive are the calls of the source. Rule as the data show it: active = growth inhibition above about 70%; inactive = the rest.
# Assay: NCI Yeast Anticancer Drug Screen. Data for the sgs1 mgt1 strain (AID 161);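 also: 0% = growth of cultures given vehicle only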
# Conditions: S. cerevisiae sgs1 mgt1 strain, at 5.0 µM (retest, dose inferred, filed as 0.5), hits give high values
# Method in brief: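 Genetically altered yeast, compound exposure, growth inhibition relative to vehicle.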
row,SMILES,growth inhibition
1,OCCSCc1cc(Cl)cc(Cl)c1O,-6% (inactive)
2,CC(=O)Nc1ccccc1C(O)(c1ccccc1)c1ccccc1,-5% (inactive)
3,Cc1cc(N=Nc2ccccc2C)c(N)cc1N,4% (inactive)
4,O=C(Nc1ccc(Cl)cc1)Nc1nnc(/C=C/c2ccc(Cl)c(Cl)c2)o1,-1% (inactive)
5,CCCCCCCCCCCC(=O)OCCOC(=O)CCCCCCCCCCC,-22% (inactive)
6,CCN(C(C)=O)c1ccc2c(c1)Cc1ccccc1-2,5% (inactive)
7,O=[N+]([O-])c1cccn2nc(C3OC(CO)C(O)C3O)nc12 (centres undefined),0% (inactive)
8,Oc1cc(CNCc2ccccc2)c(O)c(CNCc2ccccc2)c1,5% (inactive)
9,N#CSC#Cc1ccc(C#CSC#N)cc1,100% (active)
10,O=C(O)/C=C/C(=O)NNc1nc2ccccc2s1,0% (inactive)
11,COc1ccc2c(c1)[n+]([O-])c(-c1ccc(C)cc1)c(N)[n+]2[O-],38% (inactive)
12,C=CCc1cc([N+](=O)[O-])ccc1O,-2% (inactive)
13,CC(C)C1=CC23CCC4C(C)(C(=O)O)CCCC4(C)C2CC1c1c(O)ccc(O)c13 (centres undefined),51% (inactive)
14,NC(=O)C(CCc1cccc2ccccc12)c1ccccc1 (centres undefined),-6% (inactive)
15,CC(CO)CCC(=O)C(C)C1C(=O)CC2CC3CC(O)CCC3(C)CC21C (centres undefined),2% (inactive)
16,Oc1c(Cl)cc(Cl)cc1/C=C1\C=Nc2ccccc21,-7% (inactive)
17,CCCC(C(=O)OCCN1CCCC1(C)C)C1CCCC1 (centres undefined),24% (inactive)
18,OCCN1CCN(CCCN2c3cc(Cl)ccc3Sc3ccsc32)CC1,-7% (inactive)
19,O=C(O)/C=C/c1ccc2c(c1)CCCC2,3% (inactive)
20,CC(NNC(=S)N1CCCC1)c1ccc2ccccc2n1 (centres undefined),22% (inactive)

row,SMILES,growth inhibition
1,c1cc(CCSSCCc2ccncc2)ccn1,-1% (inactive)
2,CCOC(=O)C(N=Nc1ccc(Br)c(C)c1)C(C)=O (centres undefined),1% (inactive)
3,N#CC(C(=O)CCCC(=O)Nc1cccc([N+](=O)[O-])c1)c1cccc2ccccc12 (centres undefined),8% (inactive)
4,Cc1ccc(S(=O)(=O)NNC(=O)c2sc(-c3nc(C)c(C(=O)NNS(=O)(=O)c4ccc(C)cc4)s3)nc2C)cc1,5% (inactive)
5,Nc1nc(Cl)cc(Nc2ccc(Cl)c(Cl)c2)n1,-4% (inactive)
6,CN(C)C=Nc1c2ccccc2nc2ccccc12,11% (inactive)
7,Cc1cc(N=[N+]=[N-])c2cc(C3CCCCC3)ccc2n1,7% (inactive)
8,CCN(CC)C(=O)CCCCC(=O)OC(C)C,-6% (inactive)
9,CC12CCC(C(Br)(Br)C1=O)C2(C)C (centres undefined),26% (inactive)
10,CCCCCCCCN(CCCCCCCC)C(=O)C(C)O (centres undefined),20% (inactive)
11,O=C1C=CC(=O)C1=Cc1ccc(Cl)c(Cl)c1,100% (active)
12,COc1ccc([N+](=O)[O-])cc1NC(=O)Nc1ccc(C(=O)OCC(C)C)cc1,3% (inactive)
13,CCOC(=O)n1c2ccccc2c(=O)n1CCO,-19% (inactive)
14,CC(=O)OC12CCC3C4CC=C5CC(O)CCC5(C)C4C(=O)C3C1(C)N1CC(C)CC(O)C1C2C (centres undefined),5% (inactive)
15,Cc1cccnc1NC(=S)Nc1ccccc1Cl,28% (inactive)
16,CS(=O)(=O)OCCN(CCOS(C)(=O)=O)c1ccc(C=Nc2ccc(-c3cnc(-c4ccc(Cl)cc4)s3)cc2)c(Cl)c1,3% (inactive)
17,CC1(Cc2ccccc2)CCCC(C=O)C1=O.[Cu+2] (centres undefined),-4% (inactive)
18,C[N+]1(c2ccccc2)C=C(c2ccccc2)SC1=S (centres undefined),-8% (inactive)
19,CC12CCC3c4cc(O)ccc4CCC3C1CCC2O (centres undefined),1% (inactive)
